In all, about 5,500 compounds went through this assay and about 2,000 (36%) were called active. Roughly 18% stayed inconclusive and do not appear here. Cut-off read from the data, not from the text of the source: active = normalized growth mostly below about 0.91 (no sharp cut-off); inconclusive = no clear call, values can overlap the other calls; inactive = mostly above about 0.92. The list shows a part of the results.
Assay: chemical genetic growth profiling, strain panel (AID 1159580);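 note: tested at 20 µM; growth read once vehicle control cultures reached saturation at 30 °C; 1 = growth at the plate median or of vehicle wells; lower values mean less growth of the strain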
Settings: S. cerevisiae deletion strains, growth OD

Measured: normalized growth

N#C/C(=N/Nc1ccc(F)cc1)C(=O)c1ccccc1
active: locus YAR019C, strain CDC15, hits give low values 0.853 | locus YBL105C, strain PKC1, hits give low values 0.855 | locus YBR135W, strain CKS1, hits give low values 0.842 | locus YBR136W, strain MEC1, hits give low values 0.844 | locus YBR160W, strain CDC28, hits give low values 0.862 | locus YDL017W, strain CDC7, hits give low values 0.858 | locus YDL028C, strain MPS1, hits give low values 0.859 | locus YDL101C, strain DUN1, hits give low values 0.903 | locus YDL108W, strain KIN28, hits give low values 0.859 | locus YDR052C, strain DBF4, hits give low values 0.84 | locus YDR054C, strain cdc34, hits give low values 0.853 | locus YDR226W, strain ADK1, hits give low values 0.832 | locus YFL009W, strain cdc4, hits give low values 0.842 | locus YFL029C, strain CAK1, hits give low values 0.841 | locus YFR003C, strain YPI1, hits give low values 0.854 | locus YFR028C, strain CDC14, hits give low values 0.855 | locus YHR030C, strain SLT2, hits give low values 0.704 | locus YIL147C, strain SLN1, hits give low values 0.842 | locus YJR016C, strain ILV3, hits give low values 0.84 | locus YKL193C, strain SDS22, hits give low values 0.873 | locus YLR113W, strain HOG1, hits give low values 0.804 | locus YMR001C, strain CDC5, hits give low values 0.841 | locus YMR277W, strain FCP1, hits give low values 0.85 | locus YNL006W, strain LST8, hits give low values 0.853 | locus YNL161W, strain CBK1, hits give low values 0.863 | locus YNL207W, strain RIO2, hits give low values 0.83 | locus YNL222W, strain SSU72, hits give low values 0.87 | locus YOL078W, strain AVO1, hits give low values 0.852 | locus YOR329C, strain SCD5, hits give low values 0.868 | locus YPL204W, strain HRR25, hits give low values 0.653 | locus YPL209C, strain IPL1, hits give low values 0.876 | locus YPL256C, strain CLN2, hits give low values 0.747 | locus YPR025C, strain CCL1, hits give low values 0.863 | locus YPR106W, strain ISR1, hits give low values 0.886 | locus YPR111W, strain DBF20, hits give low values 0.862 | strain NNK1, hits give low values 0.883 | strain TSCII, hits give low values 0.844
inactive: locus YDL132W, strain cdc53, hits give low values 0.906 | locus YDL214C, strain PRR2, hits give low values 0.913 | locus YDR477W, strain SNF1, hits give low values 0.756 | locus YER123W, strain YCK3, hits give low values 0.794 | locus YER133W, strain GLC7, hits give low values 0.885 | locus YFR019W, strain FAB1, hits give low values 0.913 | locus YGR040W, strain KSS1, hits give low values 0.693 | locus YGR052W, strain FMP48, hits give low values 0.98 | locus YGR092W, strain DBF2, hits give low values 0.769 | locus YHR079C, strain IRE1, hits give low values 0.826 | locus YHR082C, strain KSP1, hits give low values 0.762 | locus YHR205W, strain SCH9, hits give low values 0.799 | locus YJL095W, strain BCK1, hits give low values 0.731 | locus YJL128C, strain PBS2, hits give low values 0.942 | locus YJL157C, strain FAR1, hits give low values 0.907 | locus YJR066W, strain TOR1 (second series), hits give low values 0.836 | locus YJR066W, strain TOR1, hits give low values 0.654 | locus YKL048C, strain ELM1, hits give low values 0.895 | locus YKL067W, strain YNK1, hits give low values 0.872 | locus YKL101W, strain HSL1, hits give low values 0.839 | locus YKL203C, strain TOR2, hits give low values 0.883 | locus YLR133W, strain CKI1, hits give low values 0.815 | locus YLR403W, strain SFP1, hits give low values 0.721 | locus YML070W, strain DAK1, hits give low values 0.854 | locus YMR205C, strain PFK2 (second series), hits give low values 0.821 | locus YNL020C, strain ARK1, hits give low values 0.819 | locus YNL183C, strain NPR1, hits give low values 0.657 | locus YNL307C, strain MCK1 (second series), hits give low values 0.795 | locus YOL136C, strain PFK27, hits give low values 0.885 | locus YOR061W, strain CKA2, hits give low values 0.849 | locus YOR119C, strain RIO1, hits give low values 0.783 | locus YOR231W, strain MKK1, hits give low values 0.736 | locus YPL031C, strain PHO85, hits give low values 0.701 | locus YPL153C, strain RAD53, hits give low values 0.757

Reference: PubChem BioAssay AID1159580 (chemical genetic matrix, 2015)
